Source: the supplement of paper PMC10849652
About 7,900 targets were measured; listed, in parts, are those with a hit and a random draw of the rest. About 0.6% of all pairs of compound and target were hits. Values without a mark were called inactive.

UniProt O95232, sequence (O95232 whole entry, looked up): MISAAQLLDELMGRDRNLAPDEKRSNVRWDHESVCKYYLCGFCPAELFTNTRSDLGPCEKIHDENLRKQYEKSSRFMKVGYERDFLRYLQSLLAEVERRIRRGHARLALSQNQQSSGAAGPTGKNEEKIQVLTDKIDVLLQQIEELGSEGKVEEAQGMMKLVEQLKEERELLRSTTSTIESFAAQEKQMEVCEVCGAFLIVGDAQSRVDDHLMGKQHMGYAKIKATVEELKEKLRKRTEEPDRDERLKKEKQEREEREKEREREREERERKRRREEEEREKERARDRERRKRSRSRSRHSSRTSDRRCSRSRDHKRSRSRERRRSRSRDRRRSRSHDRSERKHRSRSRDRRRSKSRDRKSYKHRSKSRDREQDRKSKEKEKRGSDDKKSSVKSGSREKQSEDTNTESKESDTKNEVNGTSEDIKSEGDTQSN
UniProt P27816, sequence (P27816 whole entry, looked up): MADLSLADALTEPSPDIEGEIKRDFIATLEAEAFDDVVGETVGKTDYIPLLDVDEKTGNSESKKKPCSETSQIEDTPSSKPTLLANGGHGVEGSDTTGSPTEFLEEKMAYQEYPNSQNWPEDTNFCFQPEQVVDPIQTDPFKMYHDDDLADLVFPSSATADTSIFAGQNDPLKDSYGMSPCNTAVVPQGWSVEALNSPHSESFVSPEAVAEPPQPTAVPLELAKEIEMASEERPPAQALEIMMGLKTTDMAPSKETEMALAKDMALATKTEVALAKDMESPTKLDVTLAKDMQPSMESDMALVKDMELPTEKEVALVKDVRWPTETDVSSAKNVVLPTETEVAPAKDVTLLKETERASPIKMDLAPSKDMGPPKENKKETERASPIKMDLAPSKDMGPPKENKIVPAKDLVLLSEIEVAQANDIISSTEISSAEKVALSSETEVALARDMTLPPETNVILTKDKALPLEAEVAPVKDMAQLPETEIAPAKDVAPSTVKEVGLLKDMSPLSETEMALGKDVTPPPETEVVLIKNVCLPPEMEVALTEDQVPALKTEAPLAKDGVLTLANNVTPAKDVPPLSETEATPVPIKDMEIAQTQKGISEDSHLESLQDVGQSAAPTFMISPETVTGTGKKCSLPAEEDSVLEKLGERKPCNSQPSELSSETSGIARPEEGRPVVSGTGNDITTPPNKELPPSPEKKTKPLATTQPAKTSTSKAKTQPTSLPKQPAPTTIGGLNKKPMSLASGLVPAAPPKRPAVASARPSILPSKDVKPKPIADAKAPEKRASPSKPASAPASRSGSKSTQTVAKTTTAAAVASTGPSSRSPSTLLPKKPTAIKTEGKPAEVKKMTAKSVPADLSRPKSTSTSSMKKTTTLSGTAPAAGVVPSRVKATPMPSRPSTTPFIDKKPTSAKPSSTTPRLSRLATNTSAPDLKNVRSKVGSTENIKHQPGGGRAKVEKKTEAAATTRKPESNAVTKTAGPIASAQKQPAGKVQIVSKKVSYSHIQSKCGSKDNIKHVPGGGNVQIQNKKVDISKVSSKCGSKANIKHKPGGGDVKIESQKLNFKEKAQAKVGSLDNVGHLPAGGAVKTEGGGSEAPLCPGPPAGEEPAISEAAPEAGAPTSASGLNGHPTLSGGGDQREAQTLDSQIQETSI
UniProt Q8WV07, sequence (Q8WV07 whole entry, looked up): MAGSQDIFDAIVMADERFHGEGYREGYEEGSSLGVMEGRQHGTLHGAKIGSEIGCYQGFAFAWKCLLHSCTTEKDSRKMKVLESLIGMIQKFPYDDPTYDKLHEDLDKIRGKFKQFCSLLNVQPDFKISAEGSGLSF
UniProt Q86V48, sequence (Q86V48 whole entry, looked up): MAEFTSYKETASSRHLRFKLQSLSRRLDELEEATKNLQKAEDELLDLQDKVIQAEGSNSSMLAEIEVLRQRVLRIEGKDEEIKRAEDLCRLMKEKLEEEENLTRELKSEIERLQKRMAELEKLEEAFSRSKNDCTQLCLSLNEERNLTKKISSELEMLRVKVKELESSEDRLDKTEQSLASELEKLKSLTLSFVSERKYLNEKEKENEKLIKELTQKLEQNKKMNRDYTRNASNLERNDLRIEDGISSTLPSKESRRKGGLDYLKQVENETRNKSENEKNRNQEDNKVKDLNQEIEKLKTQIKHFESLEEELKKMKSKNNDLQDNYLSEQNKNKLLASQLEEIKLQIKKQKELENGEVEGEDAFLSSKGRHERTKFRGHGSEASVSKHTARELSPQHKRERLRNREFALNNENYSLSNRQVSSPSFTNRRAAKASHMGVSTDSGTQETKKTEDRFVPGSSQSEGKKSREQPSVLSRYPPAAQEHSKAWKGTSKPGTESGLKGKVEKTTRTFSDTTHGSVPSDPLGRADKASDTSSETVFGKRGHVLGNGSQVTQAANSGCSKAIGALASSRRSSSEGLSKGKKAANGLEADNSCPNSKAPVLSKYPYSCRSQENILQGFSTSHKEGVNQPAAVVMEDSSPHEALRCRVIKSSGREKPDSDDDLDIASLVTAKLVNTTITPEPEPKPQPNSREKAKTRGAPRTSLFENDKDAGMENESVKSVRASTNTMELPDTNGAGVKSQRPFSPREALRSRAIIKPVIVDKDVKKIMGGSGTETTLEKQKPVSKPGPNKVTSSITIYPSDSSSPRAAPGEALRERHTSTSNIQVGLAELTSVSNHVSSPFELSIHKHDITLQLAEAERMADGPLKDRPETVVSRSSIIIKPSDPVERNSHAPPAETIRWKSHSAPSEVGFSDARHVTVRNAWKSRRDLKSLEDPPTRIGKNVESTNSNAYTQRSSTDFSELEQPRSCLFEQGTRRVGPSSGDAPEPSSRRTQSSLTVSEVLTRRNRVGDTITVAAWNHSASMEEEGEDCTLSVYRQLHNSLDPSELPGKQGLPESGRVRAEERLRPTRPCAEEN
UniProt Q96EK5, sequence (Q96EK5 whole entry, looked up): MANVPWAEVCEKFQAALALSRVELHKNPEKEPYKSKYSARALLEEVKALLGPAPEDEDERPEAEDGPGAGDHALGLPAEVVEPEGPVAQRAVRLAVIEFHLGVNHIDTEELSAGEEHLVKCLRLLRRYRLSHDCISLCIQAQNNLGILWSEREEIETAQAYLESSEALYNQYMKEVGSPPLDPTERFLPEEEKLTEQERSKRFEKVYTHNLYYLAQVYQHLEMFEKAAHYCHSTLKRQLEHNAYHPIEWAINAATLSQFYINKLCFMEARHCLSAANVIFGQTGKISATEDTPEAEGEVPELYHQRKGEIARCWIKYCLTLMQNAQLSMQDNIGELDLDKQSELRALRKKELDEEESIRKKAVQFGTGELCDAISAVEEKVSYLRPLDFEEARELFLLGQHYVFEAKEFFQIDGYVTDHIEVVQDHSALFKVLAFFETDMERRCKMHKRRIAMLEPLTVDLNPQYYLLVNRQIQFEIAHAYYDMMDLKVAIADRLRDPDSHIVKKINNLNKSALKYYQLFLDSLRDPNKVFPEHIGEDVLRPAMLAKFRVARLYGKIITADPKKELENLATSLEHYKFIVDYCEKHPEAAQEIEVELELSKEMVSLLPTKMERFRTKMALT
UniProt Q9BY66, sequence (Q9BY66 whole entry, looked up): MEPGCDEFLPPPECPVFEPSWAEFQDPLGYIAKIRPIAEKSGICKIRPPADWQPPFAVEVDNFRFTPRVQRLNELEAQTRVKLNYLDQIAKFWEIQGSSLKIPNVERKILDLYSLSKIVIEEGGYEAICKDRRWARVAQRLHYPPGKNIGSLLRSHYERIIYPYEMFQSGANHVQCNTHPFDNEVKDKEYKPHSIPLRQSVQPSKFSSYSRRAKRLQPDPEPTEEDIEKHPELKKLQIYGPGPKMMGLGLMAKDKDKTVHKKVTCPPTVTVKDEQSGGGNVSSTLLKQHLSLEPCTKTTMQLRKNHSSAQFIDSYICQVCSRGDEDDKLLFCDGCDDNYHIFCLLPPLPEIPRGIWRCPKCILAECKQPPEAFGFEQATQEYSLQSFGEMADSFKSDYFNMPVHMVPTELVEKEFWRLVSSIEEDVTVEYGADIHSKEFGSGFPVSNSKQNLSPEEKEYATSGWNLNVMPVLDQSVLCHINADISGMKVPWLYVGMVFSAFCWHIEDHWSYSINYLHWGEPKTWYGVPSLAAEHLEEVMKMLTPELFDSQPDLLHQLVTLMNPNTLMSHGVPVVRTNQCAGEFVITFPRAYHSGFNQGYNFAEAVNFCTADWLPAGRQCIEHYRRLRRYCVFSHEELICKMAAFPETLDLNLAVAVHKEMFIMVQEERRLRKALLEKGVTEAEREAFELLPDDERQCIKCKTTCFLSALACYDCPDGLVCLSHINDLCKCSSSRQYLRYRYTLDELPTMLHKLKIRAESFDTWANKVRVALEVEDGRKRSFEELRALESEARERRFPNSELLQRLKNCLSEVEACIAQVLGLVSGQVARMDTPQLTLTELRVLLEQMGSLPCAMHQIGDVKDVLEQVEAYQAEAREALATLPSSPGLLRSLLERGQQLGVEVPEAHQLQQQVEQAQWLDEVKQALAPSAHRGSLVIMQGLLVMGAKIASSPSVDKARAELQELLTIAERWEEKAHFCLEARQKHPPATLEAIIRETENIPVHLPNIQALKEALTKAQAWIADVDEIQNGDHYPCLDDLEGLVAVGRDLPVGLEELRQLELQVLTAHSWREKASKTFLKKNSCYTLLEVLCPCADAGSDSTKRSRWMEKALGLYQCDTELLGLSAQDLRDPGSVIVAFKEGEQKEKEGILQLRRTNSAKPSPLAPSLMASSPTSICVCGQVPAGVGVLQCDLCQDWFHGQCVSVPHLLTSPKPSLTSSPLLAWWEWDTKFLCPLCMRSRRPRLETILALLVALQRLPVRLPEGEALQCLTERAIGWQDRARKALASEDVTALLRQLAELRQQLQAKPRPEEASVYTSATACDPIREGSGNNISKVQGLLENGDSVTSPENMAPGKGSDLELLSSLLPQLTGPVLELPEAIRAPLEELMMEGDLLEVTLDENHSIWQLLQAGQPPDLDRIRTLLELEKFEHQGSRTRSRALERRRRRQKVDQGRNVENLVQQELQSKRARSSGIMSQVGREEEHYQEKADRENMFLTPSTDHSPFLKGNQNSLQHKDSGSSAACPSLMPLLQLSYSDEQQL

Each target was assayed with CC(C)C1=C2N=C(C=C(N2N=C1)NCC3=CC=CC=C3)NCCCCCCN (assay: log2 fold change, soluble protein after heating vs DMSO (PISA); higher = thermal stabilisation; K562 cells, 10 uM, 30 min; active = over 0.2 and 3.5 SD of the protein, either way, in both replicates (recomputed)).
Method in brief: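 K562 cells at 2×10^6 cells/mL were exposed to 10 μM compound for 30 min, then aliquots were heated for 3 min across 48°C-58°C, pooled, and extracted in PBS containing 0.5% NP-40 at 4°C. The supernatant after 21,000xg for 90 min was taken as soluble protein and measured by TMTpro 16plex LC-MS/MS with channel sums equalised. Thermal stability is reported relative to control samples, with values from duplicates. Fold changes are given on a log2 scale.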
Target MAPK9 (UniProt P45984) has a log2 fold change of -0.037.
MGST3 (UniProt O14880) showed a log2 fold change of 0.073.
In the case of INTS7 (UniProt Q9NVH2), the log2 fold change is reported as -0.146.
LARP1 (UniProt Q6PKG0) gave a log2 fold change of -0.088.
For KDM5D isoform 3 (UniProt Q9BY66), the log2 fold change was 0.036.
For MAP2K1 (UniProt Q02750), the log2 fold change was 0.023.
Target MAP3K20 (UniProt Q9NYL2) has a log2 fold change of 0.034.
In the case of LUC7L3 (UniProt O95232), the log2 fold change is reported as -0.04.
LBR (UniProt Q14739) showed a log2 fold change of -0.168.
L2HGDH (UniProt Q9H9P8) was tested, and the log2 fold change was -0.069.
For KDM3B (UniProt Q7LBC6), the log2 fold change was -0.047.
In the case of LUC7L2 (UniProt Q9Y383), the log2 fold change is reported as -0.134.
With MFN2 (UniProt O95140) the log2 fold change was -0.479 (active).
IPO9 (UniProt Q96P70) was tested, and the log2 fold change was -0.039.
LSR (UniProt Q86X29) gave a log2 fold change of 0.093.
Work on MAP4 (UniProt P27816) yielded a log2 fold change of 0.076.
For LARP7 isoform 3 (UniProt Q4G0J3), the log2 fold change was -0.246.
MFF (UniProt Q9GZY8) was tested, and the log2 fold change was -0.074.
For METTL18 (UniProt O95568), the log2 fold change was -0.009.
Target ILF3 isoform 7 (UniProt Q12906) has a log2 fold change of 0.338.
With LAMP2 (UniProt P13473) the log2 fold change was -0.033.
In the case of LRPPRC (UniProt P42704), the log2 fold change is reported as -1.09 (active).
MAPKAPK3 (UniProt Q16644) showed a log2 fold change of -0.121.
MDC1 (UniProt Q14676) showed a log2 fold change of -0.321.
Work on MAPKAPK5 (UniProt Q8IW41) yielded a log2 fold change of 0.218.
In the case of KRAS isoform 2 (UniProt P01116), the log2 fold change is reported as 0.099.
Target LTO1 (UniProt Q8WV07) has a log2 fold change of -0.017.
In the case of MEAK7 (UniProt Q6P9B6), the log2 fold change is reported as -0.2.
In the case of KPNA6 (UniProt O60684), the log2 fold change is reported as -0.239.
LSS (UniProt P48449) was tested, and the log2 fold change was 0.199.
Work on MARK3 (UniProt P27448) yielded a log2 fold change of -0.171.
In the case of KIFBP (UniProt Q96EK5), the log2 fold change is reported as -0.172.
LUZP1 (UniProt Q86V48) showed a log2 fold change of 0.019.
Target MARK2 (UniProt E9PC69) has a log2 fold change of -0.581.
In the case of IRF2BPL (UniProt Q9H1B7), the log2 fold change is reported as 0.076.
For MFN1 (UniProt Q8IWA4), the log2 fold change was -0.607 (active).
In the case of LUC7L (UniProt Q9NQ29), the log2 fold change is reported as -0.007.
IMMP1L (UniProt Q96LU5) gave a log2 fold change of 0.026.
With IL27RA (UniProt Q6UWB1) the log2 fold change was 0.139.
